Data from the supplement of paper PMC8728848.
The sample as a whole holds a higher share of the strongest signals than the screen did.

What was measured:
Assay in all cases: glycan array binding signal (z-score within array); higher = stronger binding
Conditions in all cases: glycan notation: IUPAC condensed, linker removed
[1] = target: Fuc(a1-2)Gal(b1-4)Fuc(a1-3)]GlcNAc(b1-2)Man(a1-3)[Fuc(a1-2)Gal(b1-4)[Fuc(a1-3)]GlcNAc(b1-2)Man(a1-6)]Man(b1-4)GlcNAc(b1-4)GlcNAc
Summary of the method: (§1)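 The binding signal is a Z-score computed within each array and averaged over linkers. Arrays of the same protein sequence at different concentrations or buffers were also averaged together. Data originate from 3228 arrays in the Consortium for Functional Glycomics database, kept only where the protein sequence was available.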

[2] = target: Fuc(a1-2)Gal(b1-4)GlcNAc(b1-3)[Fuc(a1-3)[Gal(b1-4)]GlcNAc(b1-6)]Gal(b1-4)Glc
Summary of the method: as §1

[3] = target: Fuc(a1-2)Gal(b1-4)[Fuc(a1-3)]GlcNAc(b1-2)Man(a1-3)[Fuc(a1-2)Gal(b1-4)[Fuc(a1-3)]GlcNAc(b1-2)Man(a1-6)]Man(b1-4)GlcNAc(b1-4)GlcNAc
Summary of the method: as §1

[4] = target: Fuc(a1-2)Gal6S(b1-3)GlcNAc6S
Summary of the method: as §1

[5] = target: Fuc(a1-2)[Gal(a1-3)]Gal(b1-3)GlcNAc(b1-3)GalNAc
Summary of the method: as §1

[6] = target: Fuc(a1-2)[Gal(a1-3)]Gal(b1-4)[Fuc(a1-3)]Glc
Summary of the method: as §1

[7] = target: Fuc(a1-2)[GalNAc(a1-3)]Gal(b1-4)GlcNAc
Summary of the method: as §1

[8] = target: Fuc(a1-2)[GalNAc(a1-3)]Gal(b1-4)GlcNAc(b1-2)Man(a1-3)[Fuc(a1-2)[GalNAc(a1-3)]Gal(b1-4)GlcNAc(b1-2)Man(a1-6)]Man(b1-4)GlcNAc(b1-4)GlcNAc
Summary of the method: as §1

Fuc(a1-3)GlcNAc = target: Fuc(a1-3)GlcNAc
Summary of the method: as §1

[9] = target: Fuc(a1-3)[Gal3S(b1-4)]GlcNAc
Summary of the method: as §1

[10] = target: Fuc(a1-3)[Gal3S(b1-4)]GlcNAc6S
Summary of the method: as §1

Gal(a1-3)Gal(b1-3)GlcNAc = target: Gal(a1-3)Gal(b1-3)GlcNAc
Summary of the method: as §1

[11] = target: Gal(a1-3)Gal(b1-3)[Fuc(a1-4)]GlcNAc(b1-2)Man(a1-3)[Gal(a1-3)Gal(b1-3)[Fuc(a1-4)]GlcNAc(b1-2)Man(a1-6)]Man(b1-4)GlcNAc(b1-4)GlcNAc
Summary of the method: as §1

[12] = target: Gal(a1-3)Gal(b1-4)GlcNAc(b1-2)Man
Summary of the method: as §1

[13] = target: Gal(a1-3)[Gal(a1-4)]Gal(b1-4)GlcNAc
Summary of the method: as §1

[14] = target: Gal(a1-4)Gal(b1-4)GlcNAc(b1-2)Man(a1-3)[Gal(a1-4)Gal(b1-4)GlcNAc(b1-2)Man(a1-6)]Man(b1-4)GlcNAc(b1-4)GlcNAc
Summary of the method: as §1

Gal(b1-3)GlcNAc = target: Gal(b1-3)GlcNAc
Summary of the method: as §1

[15] = target: Gal(b1-3)GlcNAc(b1-2)Man(a1-3)[Gal(b1-3)GlcNAc(b1-2)Man(a1-6)]Man(b1-4)GlcNAc(b1-4)[Fuc(a1-6)]GlcNAc
Summary of the method: as §1

Gal(b1-3)GlcNAc6S = target: Gal(b1-3)GlcNAc6S
Summary of the method: as §1

[16] = target: Gal(b1-3)[Fuc(a1-4)]GlcNAc(b1-2)Man(a1-3)[Gal(b1-3)[Fuc(a1-4)]GlcNAc(b1-2)Man(a1-6)]Man(b1-4)GlcNAc(b1-4)GlcNAc
Summary of the method: as §1

Gal(b1-4)Gal = target: Gal(b1-4)Gal
Summary of the method: as §1

[17] = target: Gal(b1-4)GlcNAc(b1-3)Gal(b1-3)GlcNAc
Summary of the method: as §1

[18] = target: Gal(b1-4)GlcNAc(b1-3)Gal(b1-4)GlcNAc(b1-3)Gal(b1-4)GlcNAc(b1-3)Gal(b1-4)GlcNAc(b1-2)Man(a1-3)[Gal(b1-4)GlcNAc(b1-3)Gal(b1-4)GlcNAc(b1-3)Gal(b1-4)GlcNAc(b1-3)Gal(b1-4)GlcNAc(b1-2)Man(a1-6)]Man(b1-4)GlcNAc(b1-4)[Fuc(a1-6)]GlcNAc
Summary of the method: as §1

[19] = target: Gal(b1-4)GlcNAc(b1-3)Gal(b1-4)GlcNAc(b1-3)Gal(b1-4)GlcNAc(b1-3)Gal(b1-4)GlcNAc(b1-3)Gal(b1-4)GlcNAc(b1-2)Man(a1-3)[Gal(b1-4)GlcNAc(b1-3)Gal(b1-4)GlcNAc(b1-3)Gal(b1-4)GlcNAc(b1-3)Gal(b1-4)GlcNAc(b1-3)Gal(b1-4)GlcNAc(b1-2)Man(a1-6)]Man(b1-4)GlcNAc(b1-4)GlcNAc
Summary of the method: as §1

[20] = target: Gal(b1-4)GlcNAc(b1-3)[Gal(b1-4)GlcNAc(b1-6)]Gal(b1-4)GlcNAc
Summary of the method: as §1

[21] = target: Gal(b1-4)GlcNAc(b1-3)[Gal(b1-4)GlcNAc(b1-6)]GalNAc
Summary of the method: as §1

B1: CRT-1 (Homo sapiens), P27797 (protein)
chain: MLLSVPLLLGLLGLAVAEPAVYFKEQFLDGDGWTSRWIESKHKSDFGKFVLSSGKFYGDEEKDKGLQTSQDARFYALSASFEPFSNKGQTLVVQFTVKHEQNIDCGGGYVKLFPNSLDQTDMHGDSEYNIMFGPDICGPGTKKVHVIFNYKGKNVLINKDIRCKDDEFTHLYTLIVRPDNTYEVKIDNSQVESGSLEDDWDFLPPKKIKDPDASKPEDWDERAKIDDPTDSKPEDWDKPEHIPDPDAKKPEDWDEEMDGEWEPPVIQNPEYKGEWKPRQIDNPDYKGTWIHPEIDNPEYSPDPSIYAYDNFGVLGLDLWQVKSGTIFDNFLITNDEAYAEEFGNETWGVTKAAEKQMKDKQDEEQRLKEEEEDKKRKEEEEAEDKEDDEDKDEDEEDEEDKEEDEEEDVPGQAKDEL
- glycan array binding signal (z-score) [1]: 1.49
- glycan array binding signal (z-score) [2]: 0.038
- glycan array binding signal (z-score) [3]: 2.15
- glycan array binding signal (z-score) [4]: 0.305
- glycan array binding signal (z-score) [5]: -0.073
- glycan array binding signal (z-score) [6]: -0.424
- glycan array binding signal (z-score) [7]: -0.467
- glycan array binding signal (z-score) [8]: 0.117
- glycan array binding signal (z-score) (Fuc(a1-3)GlcNAc): 2.63
- glycan array binding signal (z-score) [9]: 0.572
- glycan array binding signal (z-score) [10]: 0.146
- glycan array binding signal (z-score) (Gal(a1-3)Gal(b1-3)GlcNAc): -0.43
- glycan array binding signal (z-score) [11]: 0.078
- glycan array binding signal (z-score) [12]: -0.279
- glycan array binding signal (z-score) [13]: 0.255
- glycan array binding signal (z-score) [14]: -0.021
- glycan array binding signal (z-score) (Gal(b1-3)GlcNAc): -0.063
- glycan array binding signal (z-score) [15]: 0.223
- glycan array binding signal (z-score) (Gal(b1-3)GlcNAc6S): 0.611
- glycan array binding signal (z-score) [16]: 2.33
- glycan array binding signal (z-score) (Gal(b1-4)Gal): -0.253
- glycan array binding signal (z-score) [17]: -0.342
- glycan array binding signal (z-score) [18]: 1.79
- glycan array binding signal (z-score) [19]: 1.75
- glycan array binding signal (z-score) [20]: 0.487
- glycan array binding signal (z-score) [21]: -0.095
